# Screens (PubChem)
# aSyn 5UTR act: Activators via SNCA 5'UTR binding, MLPCN | alpha-synuclein 5'UTR reporter, activators screen | activity score, % (tested at 7.5 µM), hits read low | hit rate 7.1% among 300,000 | AID 1814; in the data active = activity score below about -60%
# * marks the source's active call; other numbers are inactive results. A selection follows.
SMILES,aSyn 5UTR act
O=C(NCc1ccccc1)C(=O)NCC1COc2ccccc2O1 (stereo not drawn),-145.1*
O=c1c2[nH]c3cccc(Cl)c3c2ncn1CC1CCCO1 (stereo not drawn),-79.5*
COCCn1c(C)cc(C(=O)CN2C(=O)NC3(CCCCCCC3)C2=O)c1C,-99.2*
CCCCCCCCCCCCCCCC[N+](C)(C)CC,100.9
COc1ccc(/C=C/C(=O)OCC(=O)c2ccc3c(c2)NC(=O)CO3)c(OC)c1,41.7
CC(=O)Oc1oc(-c2ccccc2)nc1/C=N/c1ccccn1,-71.6*
O=C1/C(=C/c2cccnc2)CCc2c1[nH]c1ccccc21,-125.8*
Oc1ccc(-c2csc(Nc3ncccn3)n2)cc1,-153.7*
Fc1ccc(-c2ccc(CNCc3ccccn3)o2)cc1,-91.2*
O=C(Nc1ccc(Cl)cc1C(F)(F)F)c1ccc(Cl)cc1,-104.4*
O=C(Nc1ccc2c(c1)OCCO2)NC1(C(F)(F)F)Oc2ccccc2O1,62.5
Cn1c(=O)c2c(nc(NCc3ccco3)n2C/C=C/c2ccccc2)n(C)c1=O,90.4
N#Cc1nc(-c2cccc3ccccc23)oc1NCCN1CCCCC1,-63.3*
C/C(=N/NC(=O)c1cccs1)c1cccc(N)c1,-86.4*
COc1cccc(C(=O)N=c2sc3c(C)ccc(OC)c3n2C)c1,-208.6*
O=C(Nc1nc(-c2ccncc2)cs1)c1ccco1,-85.6*
O=C(Nc1cccc(F)c1)c1ccc(CSc2ccccc2)o1,-121.3*
COc1cc(CO)ccc1OCc1ccc(Cl)nc1,-102.5*
COc1cc2nc(Nc3ccc(C)c(Cl)c3)nc(N)c2cc1OC,98.5
CCn1cc(Br)c(C(=O)Nc2ccc(OC)cc2)n1,-117.7*
c1ccc(-c2ccc(-c3csnn3)cc2)cc1,-130.9*
Clc1ccc(CSc2ccc(-c3ccccn3)nn2)cc1,-131.7*
Cn1cccc1C(=O)OCc1csc(-c2ccccc2)n1,-112.4*
Cn1c(-c2ccc3c(c2)OCO3)cnc1NCc1ccccc1Cl,-94.5*
CC(C)CC(=O)Nc1ccc(C(=O)NNC(=S)NC(=O)C2CCCCC2)cc1,66.6
SMILES,aSyn 5UTR act
CN(C(=O)c1cc2sccc2n1C)C1CCCCC1,-109.6*
Cc1cc(N2CCN(C)CC2)nc2ccc(NC(=O)c3ccc(Br)o3)cc12,-102.8*
Cc1nnnn1/C(=C\c1ccccc1)C(=O)OCC(=O)Nc1ccc(Cl)cc1F,-70.5*
Cc1nn(C)c(C)c1CNC(=O)Nc1ccc(Cl)cc1,-88.7*
O=C(NC(=S)NC1CCCCC1)c1ccc(F)cc1,-162.3*
CC1(C)CC(=O)c2sc(NS(=O)(=O)Cc3ccccc3)nc2C1,-62.9*
C=CCNc1nc(-c2ccc(O)c(C(N)=O)c2)cs1,-77.9*
COc1ccc(-n2ncc3c(NCc4ccccn4)ncnc32)cc1,-128.1*
O=[N+]([O-])c1ccc(/C=C/c2nc3ccc([N+](=O)[O-])cc3[nH]2)cc1,-165.0*
CCOc1ccc(-c2nnc(-c3ccco3)o2)cc1OCC,-76.1*
O=C(CSc1nnc2ccc3ccccc3n12)N1CCOCC1,-94.3*
O=C(Cc1ccccc1)NCc1ccc2c(c1)OCO2,-99.3*
N/C(=N\NC(=O)Nc1ccccc1)c1ccccn1,-167.5*
CCN1CCc2c(sc(NC(=O)c3ccc(S(=O)(=O)N4CCOCC4)cc3)c2C(=O)OC)C1,-71.4*
CN(C)c1ccc(C(=O)/C=C/c2ccc(Br)cc2)cc1,-78.8*
Cc1ccc2nc(SC(C)C(=O)N3CCCCC3)[nH]c2c1 (stereo not drawn),-81.0*
Cc1cccc(N/N=C/c2ccc(C)s2)c1,-180.0*
CC(C)c1ccc(CNc2c([N+](=O)[O-])c(=O)oc3ccccc23)cc1,-70.8*
CC(=O)Nc1ccc2nc(SCC(=O)Nc3ccc(N4CCOCC4)c(Cl)c3)sc2c1,-142.4*
CCc1nnc(NC(=O)c2ccc3ccccc3n2)s1,-196.4*
CCn1cc(Cl)c(C(=O)Nc2ccccc2C(N)=O)n1,-86.8*
Cc1cc(OCc2cc(C(=O)N(C)C3CCOC3)no2)cc(C)c1Cl (stereo not drawn),-106.9*
CCOC(=O)c1c(C)n(-c2ccc(C)cc2)c2ccc(OCC(O)CNCC3CCCO3)cc12 (stereo not drawn),75.5
COc1ccc(OCC(=O)c2c[nH]c3ccccc23)cc1,-90.3*
Cc1ccc(/C=N/Nc2ccccn2)s1,-149.3*
SMILES,aSyn 5UTR act
Cc1ccc2nc(CSc3nc(C)ccc3C#N)[nH]c2c1,79.3
Cc1ccc(S(=O)(=O)c2cc3c(=O)n4ccccc4nc3n(CCc3ccccc3)c2=N)cc1,-230.5*
CCCCN1CCc2c([nH]c3ccc(C)cc23)C1=O,-170.6*
CCOC(=O)c1ccc(Nc2nc(=O)c3cccnc3s2)cc1,-133.2*
O=C(NC1=NCCS1)c1ccc(Cl)c(Cl)c1,-101.4*
O=C(COc1ccc2ccccc2c1)NC1CC1,-127.7*
O=C(NCc1cccs1)c1cc2c(s1)-c1ccccc1OC2,-89.8*
COc1cc(/C=N/O)ccc1OCc1ccccc1Cl,-113.2*
Cn1c(C(=O)Nc2ccccc2)cc2sccc21,-171.7*
COc1ccc2nc(Nc3nc(C)c(C(C)=O)s3)sc2c1,-186.3*
Oc1c(C(c2ccccc2Cl)N2CCCC2)ccc2cccnc12 (stereo not drawn),97.3
Nc1[nH]n(-c2ccccc2)c(=O)c1N=Nc1ccc2ncsc2c1,-77.8*
O=c1c2ccccc2sn1-c1ccccc1,-115.1*
COC(=O)c1ccc(Nc2nc(C)cc(C)n2)cc1,-82.9*
Cc1ccc(C(=O)/C=C2\NCCNC2=O)cc1,-71.6*
O=C(Nc1ccc2c(c1)CCC2)c1cccc(F)c1,-143.2*
CCOC(=O)c1cc2nc(Nc3ccc(OC)cc3)sc2s1,-83.2*
O=C(Nc1ccc(Cl)c(Cl)c1)Nc1ccccn1,-177.7*
Nc1nc2ccccc2cc1-c1cccs1,-121.1*
CCc1cc2c(=O)c(-c3ccc4c(c3)OCCO4)coc2cc1OS(C)(=O)=O,-115.8*
O=c1c2c3c(sc2nc2n1CCCC2)CCCCC3,-105.4*
Brc1ccc(-c2nnc(-c3ccco3)o2)cc1,-146.3*
CC(=O)c1cccc(NC(=O)c2ccc3c(c2)CCCC3)c1,-132.2*
CN(C)/C=C/C(=O)c1cnc(-c2cccc(Cl)c2)s1,-145.9*
COc1cccc2cc(C(=O)NCc3ccccn3)c(=O)oc12,-164.0*
SMILES,aSyn 5UTR act
c1csc(-c2ccc3ccccc3n2)c1,-139.6*
COc1ccc(CCNC(=O)c2ccc(Cl)cc2Cl)cc1OC,-99.3*
O=C(COc1ccccc1[N+](=O)[O-])N/N=C/c1cccc(OC(=O)c2ccc3c(c2)OCO3)c1,-156.7*
CC(=O)c1cc2c(cc1NC(=O)CSc1nc3ccccc3o1)OCO2,-153.7*
[2H]C(CCOS(N)(=O)=O)c1ccc(C(C)(C)C)cc1 (stereo not drawn),80.0
CSc1nc2sc3c(c2c(=O)n1C)CCC(C)C3 (stereo not drawn),-165.5*
CCCc1ccc2oc(C(=O)N3CCCC3)c(C)c2c1,-178.9*
Cc1cccc(C(=O)Nc2ccccc2C(=O)OCC(=O)Nc2ccc(C#N)cc2)c1,-100.0*
Clc1ccc(-c2nc3cc(CN4CCCCC4)ccc3o2)cc1,-206.0*
CC1(C)CCc2cc(-c3ccn(S(=O)(=O)c4ccccc4Cl)n3)ccc2O1,-84.0*
CCOc1cccc(OCCn2cnc3ccccc3c2=O)c1,-78.8*
Cn1cccc1/C=N/NC(=O)c1ccccn1,-70.9*
COCCN=C1Sc2nc3cc(C)c(C)cc3cc2CN1Cc1cccs1,-77.5*
Cc1nc(-n2[nH]c3c(c2=O)CCCC3)[nH]c(=O)c1Cc1ccccc1,89.8
